# Rows were chosen to be rich in hits. Some 2.4% of all compounds tested hit in one or more screens of this group.
# D2 antagonist = antagonizes the human D2 dopamine receptor; P14416; HEK293 TREx D2 cells, calcium flux, dopamine EC80; inhibition, % at 10 µM; actives 2% (n = 340,000); AID 485344; in the data active = inhibition above about 30%; inactive = below that, where a call was filed; note: 0% is about no effect
# Target sequence (P14416 whole entry, looked up): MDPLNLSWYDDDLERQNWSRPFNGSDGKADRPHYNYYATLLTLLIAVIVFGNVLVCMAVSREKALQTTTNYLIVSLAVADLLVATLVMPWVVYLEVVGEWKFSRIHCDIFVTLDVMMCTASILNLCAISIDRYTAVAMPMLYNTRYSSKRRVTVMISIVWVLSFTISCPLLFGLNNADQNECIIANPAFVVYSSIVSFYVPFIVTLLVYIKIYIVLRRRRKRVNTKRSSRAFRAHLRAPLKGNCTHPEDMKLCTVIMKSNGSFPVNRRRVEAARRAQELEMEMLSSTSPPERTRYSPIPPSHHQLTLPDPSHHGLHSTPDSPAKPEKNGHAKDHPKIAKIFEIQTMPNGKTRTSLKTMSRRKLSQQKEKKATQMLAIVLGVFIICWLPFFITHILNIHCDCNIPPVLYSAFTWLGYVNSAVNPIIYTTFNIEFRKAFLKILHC
#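 Compounds are added to dye-loaded, induced HEK293 T-REx cells coupled to calcium release via D2; after a 3 min kinetic read an EC80 dopamine stimulus is given and fluorescence is recorded for 3 more min.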
# D2 ag-1 = activates the human D2 dopamine receptor. actives 0.53% (n = 340,000). P14416. HEK293 T-REx D2 cells, calcium flux agonist mode. activation, % at 2 µM;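 active = activation over 3 SD above normal in the single-dose calcium agonist read, cut at about 30% in these data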; note: 0% is about no effect
#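 HEK293 Trex D2 cells, tetracycline-induced, o/n 30 C 5% CO2; no-wash Ca dye, RT 30–90 min; 10-cycle baseline, 23 nl cpd added, kinetic Ca read 180 s; agonist hits = positive Ca response.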
# D2 PAM-1 = positive allosteric modulators of human D2 dopamine receptor. HEK293 T-REx D2, calcium flux, EC20 dopamine potentiation. potentiation, % at 10 µM. actives 0.34% (n = 340,000). AID 485347;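 active = potentiation over 3 SD above the plate norm, cut at about 30% in these data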; note: 0% is about no effect
#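 Using a no-wash calcium dye in inducible, force-coupled HEK293 Trex cells expressing D2, we tracked fluorescence each second for 180 s after compound, then for 180 s after EC20 dopamine to detect augmented signalling.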
# D2 PAM-2 = human D2 receptor positive allosteric modulation | actives 0.23% (n = 360,000) | AID 624464 | P14416 | potentiation, % (test concentration not listed) | DiscoveRx D2 beta-arrestin cells, luminescence, 90 min; 100% = 57 uM dopamine signal; in the data active = potentiation above about 50%; inconclusive = mostly about 30% to 49%
#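 D2 cells co-treated with compound plus 50 nM dopamine (EC20) for 90 min at 37 deg C to detect potentiation. Beta-arrestin recruitment was read as enzyme-fragment luminescence after 1 h at ambient temperature. Full response was set by 57 uM dopamine.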
# D2 ag-2 = human D2 receptor agonism in beta-arrestin assay. P14416. DiscoveRx PathHunter D2 beta-arrestin, luminescence, 90 min; 100% = 57 uM dopamine signal. activation, % (test concentration not listed). actives 0.084% (n = 360,000). AID 624465; in the data active = activation above about 40%; inconclusive = between about 15% and that limit
#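 Agonist mode: compounds alone added to overnight-plated D2 PathHunter cells for 90 min at 37 C, with 57 uM final dopamine (EC100) defining full response. Beta-arrestin recruitment detected by chemiluminescent reagent, read after 1 h at ambient temperature.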
# An asterisk follows results filed as active; ? = inconclusive; · = not tested or not shown.
SMILES,D2 antagonist,D2 ag-1,D2 PAM-1,D2 PAM-2,D2 ag-2
Cn1cccc1CNC(=O)Nc1ccccc1,-6,1,1,8,-1
CC(=O)c1ccc2noc(-c3ccc(F)cc3)c2c1,34*,1,3,59*,6
CCOc1ccc(C(=O)CN2C(=O)NC3(CCCCCC3)C2=O)cc1,-2,0,5,1,-5
Cc1cc2c(cc1C)NC(c1c(C)n(C)n(-c3ccccc3)c1=O)C1=C(CC(C)(C)CC1=O)N2 (configuration not stated),13,34*,8,-70,-19
Cc1cccc(OCC(=O)O/N=C(\N)Cc2ccc(Cl)cc2)c1,-2,1,33*,-10,2
Cc1ccc(C)c(Nc2nnc(-c3ccc(C)c(S(=O)(=O)NCC4CCCO4)c3)c3ccccc23)c1 (configuration not stated),·,·,-1,·,·
O=C(COc1ccccc1)N1CCN(c2ccccc2)CC1,30*,1,1,-10,-2
Cc1ccccc1NC(=O)NCCCN1CCN(C)CC1,3,0,9,5,2
Cc1cccc(C(=O)NC(=S)NNC(=O)c2ccccc2Cl)c1,25,31*,6,-12,1
Cc1coc2c(C)c3oc(=O)c(CCC(=O)N4CCC(C(=O)NCCCC(=O)O)(c5ccccc5)CC4)c(C)c3cc12,-3,0,41*,-7,1
Cn1cnnc1SCC(=O)Nc1nc(-c2ccccc2)cs1,56*,0,-6,-7,-4
CCOc1ccc(/C=N/OCC(=O)NCc2ccc3c(c2)OCO3)cc1OC,32*,-1,-8,-18,1
Cc1cccc2sc(N(Cc3cccnc3)C(=O)Cc3ccccc3)nc12,·,21,0,·,·
CC1CCC/C(=C\Nc2ccc(O)cc2)C1=O (configuration not stated),6,0,10,54*,13
CC(C)CN(C(=O)C1COc2ccccc2O1)c1c(N)n(CC(C)C)c(=O)[nH]c1=O (configuration not stated),-36,0,14,0,0
COC(=O)c1sccc1S(=O)(=O)N(CC(=O)Nc1ccccc1C)c1ccc(Cl)cc1,·,1,-9,·,·
O=C(COC(=O)CNS(=O)(=O)c1ccc2ccccc2c1)Nc1ccccc1Sc1ccccc1,17,34*,-22,4,2
CC(C)C(=O)Nc1nnc(Cc2ccccc2)s1,30*,1,6,-3,-3
O=c1c(Cc2ccc(F)cc2)c(O)ccn1CCc1ccccn1,41*,1,-7,-2,-4
O=C(OCn1nnc2ccccc2c1=O)c1ccc(F)c(S(=O)(=O)N2CCOCC2)c1,·,·,·,-12,2
COc1ccccc1NC(=O)Nc1ccnn1C1CCN(C(=O)c2cccnc2)CC1,-23,0,-3,-6,-1
CCOc1ccccc1N1CCN(Cc2cc3c(cc2[N+](=O)[O-])OCO3)CC1,60*,1,-15,-25,0
COc1cc(/C=C2\S/C(=N/S(=O)(=O)Cc3ccccc3)NC2=O)c([N+](=O)[O-])cc1OC,·,·,1,-15,-5
CC1=C(C(=O)Nc2cc(Cl)ccc2C)C(c2ccccc2F)n2ncnc2N1 (configuration not stated),·,0,3,·,·
CCN(CC)S(=O)(=O)c1ccc(C(=O)OCn2nnc3ccccc3c2=O)cc1,7,1,75*,1,3
SMILES,D2 antagonist,D2 ag-1,D2 PAM-1,D2 PAM-2,D2 ag-2
CNC(=O)C1CCCN(c2nnc(C)c3c(C)n(-c4ccccc4)nc23)C1 (configuration not stated),·,0,0,·,·
Cc1ccc2nc(CSc3nnc(-c4ccncc4)n3C)cc(=O)n2c1,71*,0,-4,18,-2
CC(=O)Nc1sc(NC(=O)c2ccccc2)nc1-c1cccs1,-14,0,-7,-1,4
Cc1ccccc1SCC(=O)OCC(=O)N(C)c1c(N)n(Cc2ccccc2)c(=O)[nH]c1=O,8,2,8,-27,-7
CCC1CCC(N2CCN(c3ccccc3F)CC2)CC1 (configuration not stated),37*,18,-24,1,5
CC(Sc1ccc(Cl)cc1)C(=O)N(C)CC(=O)Nc1ccc(N2CCOCC2)cc1 (configuration not stated),0,1,-9,2,1
COc1cc(NC(=O)c2nn(C)c3c2CS(=O)(=O)c2ccccc2-3)cc(OC)c1,-15,2,24,-4,3
CCS(=O)(=O)c1ccc2oc(SCC(=O)NCCC3=CCCCC3)nc2c1,68*,-1,-1,-3,-1
Cc1ccccc1NCC(=O)N/N=C/c1c(C)c(C(=O)c2ccc(Cl)cc2)n2ccccc12,32*,2,-3,-16,-1
CC1(C(=O)NCc2cccs2)Cc2c(-c3ccc(C(N)=O)cc3)ccnc2O1 (configuration not stated),·,·,·,-5,2
Cn1c(=O)oc2cc(S(=O)(=O)N3CCC(C(=O)N4CCN(c5ccccc5F)CC4)CC3)ccc21,·,·,9,·,·
CCc1noc(C)c1C(=O)NNC(=O)c1nn(C)c(=O)c2ccccc12,57*,0,-6,-1,-3
NC(=O)c1ccc(NC(=O)CN2CCOCC2)cc1,-6,0,-5,-13,0
CN(C)S(=O)(=O)c1ccc(N2CCCC2)c(C(=O)NNC(=O)COc2ccccc2Cl)c1,20,-1,3,-16,-2
O=C(C1CC1)N(Cc1ccco1)c1nc(-c2ccccc2)cs1,4,0,30*,2,0
Cc1cc(NC(=O)CCc2ccccc2)c([N+](=O)[O-])cc1C,-2,-1,-15,-28,-5
COC(=O)c1ccc(C2c3c(oc4ccc(C)cc4c3=O)C(=O)N2Cc2ccc3c(c2)OCO3)cc1 (configuration not stated),·,0,5,·,·
Cc1ccn2c(NC3CCCCC3)c(C)nc2c1,35*,0,-4,-5,1
Cc1nn(CC(C)C(=O)N2CCN(S(=O)(=O)c3ccc(Cl)cc3)CC2)c(C)c1C (configuration not stated),32*,2,-16,-3,-4
CCCCn1ccc(O)c(Cc2ccc(F)cc2)c1=O,0,-1,0,-39,-3
C#CCNC(=O)c1ccc2sc([C@@H]3O[C@H](CO)[C@H](O)[C@H](O)[C@H]3O)nc2c1,·,·,·,-11,-8
CCNC(=O)C1(C)CCN(C(=O)c2cccnc2SC)C1 (configuration not stated),·,·,·,1,1
N/C(CN1CCCC1=O)=N\OC(=O)c1ccc(Cl)c(Cl)c1,-3,0,4,110*,?
C=CCOc1ccccc1CN1CCC(Cc2ccccc2)CC1,31*,-1,-12,-15,-3
CCN1CCCC1CNC(=O)c1ccc(Sc2ccc(F)cc2)c([N+](=O)[O-])c1 (configuration not stated),35*,1,-28,-18,-5

# Bioassay records as filed in PubChem BioAssay.
